{"source": "PubChem BioAssay (Tox21)", "note": "Records with an inconclusive call do not appear. A number with no mark means an inactive call. The source made the active and inactive calls. The call rests on the fitted dose curve; in most records, active means well fitted curve in the direction sought with a large enough effect in the repeat runs; inconclusive means weak or mixed curves; inactive means no such curve, though single readings can be large; an effect the other way counts as inactive or inconclusive. On the % scale 0 is the no-effect control and ±100 the full control effect."}
{"assay": "qHTS assay to identify small molecule agonists of the RXR signaling pathway - cell viability counter screen (AID 1159529);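 further: HEK 293T cells carrying an RXR-alpha UAS beta-lactamase reporter; nearly all actives have a fitted effect of over 50% in size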", "conditions": "RXR-alpha-bla HEK293T viability, CellTiter-Glo, 16 h; series mostly up to 76.8 µM; activity change, negative = cytotoxicity: at the top concentration", "summary_of_the_method": "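Counter screen: CellTiter-Glo luminescence. Cells: RXR-alpha-UAS-bla HEK 293T. Medium: 2% charcoal-stripped FBS. Treatment: 16 h, 37 C. Reagent incubation: 30 min, RT.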"}
{"smiles": "COP(=S)(OC)SCN1C(=O)c2ccccc2C1=O", "outcome": "inactive"}
{"smiles": "Oc1ccc(Cl)cc1", "outcome": "inactive"}
{"smiles": "Cc1ccccc1N", "outcome": "inactive"}
{"smiles": "C=C(C)C(=O)OCC(CC)CCCC", "note": "(configuration not stated)", "outcome": "inactive"}
{"smiles": "COP(=S)(OC)Oc1ccc(SC)c(C)c1", "outcome": "inactive"}
{"smiles": "Cc1cccc(N)c1", "outcome": "inactive"}
{"smiles": "CCOP(=S)(OCC)Oc1cc(C)nc(C(C)C)n1", "outcome": "inactive"}
{"smiles": "Sc1ccccc1", "outcome": "inactive"}
{"smiles": "Nc1ccc([As](=O)(O)O)cc1", "outcome": "inactive"}
{"smiles": "c1ccc2c(c1)CCCC2", "outcome": "inactive"}
{"smiles": "O=C(O)C(Br)Br", "outcome": "inactive"}
{"smiles": "C=CC(=O)OCC(CC)CCCC", "note": "(configuration not stated)", "outcome": "inactive"}
{"smiles": "CC12CC1(C)C(=O)N(c1cc(Cl)cc(Cl)c1)C2=O", "note": "(configuration not stated)", "outcome": "inactive"}
{"smiles": "Nc1cccc(Cl)c1", "outcome": "inactive"}
{"smiles": "Cc1cccc(C)c1N", "outcome": "inactive"}
{"smiles": "NNc1ccccc1", "outcome": "inactive"}
{"smiles": "CCCOC(=O)c1ccccc1C(=O)OCCC", "outcome": "inactive"}
{"smiles": "OCc1ccco1", "outcome": "inactive"}
{"smiles": "O=C(O)CCCc1ccc(N(CCCl)CCCl)cc1", "outcome": "inactive"}
{"smiles": "CC(=O)C1CCOC1=O", "note": "(configuration not stated)", "outcome": "inactive"}
{"smiles": "CC(=O)/C=C/c1ccccc1", "outcome": "inactive"}
{"smiles": "CC(C)CCCCCCOC(=O)c1ccccc1C(=O)OCCCCCCC(C)C", "outcome": "inactive"}
{"smiles": "O=C(O)C1C(C(=O)O)C2(Cl)C(Cl)=C(Cl)C1(Cl)C2(Cl)Cl", "note": "(configuration not stated)", "outcome": "inactive"}
{"smiles": "CC(C)(C)C(=O)CCl", "outcome": "inactive"}
{"smiles": "C[C@]12CC[C@H](O)CC1=CC[C@@H]1[C@@H]2CC[C@]2(C)C(=O)CC[C@@H]12", "outcome": "inactive"}
{"smiles": "O=C(O)COc1ccccc1", "outcome": "inactive"}
{"smiles": "O=[N+]([O-])c1cc([As](=O)(O)O)ccc1O", "outcome": "inactive"}
{"smiles": "O=C(O)c1cc(Oc2ccc(C(F)(F)F)cc2Cl)ccc1[N+](=O)[O-]", "outcome": "inactive"}
{"smiles": "CCNc1nc(Cl)nc(NC(C)C)n1", "outcome": "inactive"}
{"smiles": "O=S(=O)(O)OOS(=O)(=O)O", "outcome": "inactive"}
{"smiles": "O=[N+]([O-])c1ccc(Cl)cc1", "outcome": "inactive"}
{"assay": "qHTS assay to identify small molecule antagonists of the retinoid acid receptor (RAR) signaling pathway - cell viability counter screen (AID 1159551); further: nearly all actives have a fitted effect of over 35% in size", "conditions": "C3RL4 cells viability, ATP luminescence (CellTiter-Glo), 6 h; series mostly up to 92.4 µM; activity change, negative = cytotoxicity: at the top concentration", "summary_of_the_method": "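Measured by luminescent ATP detection, viability reflects C3RL4 cells treated 6 h at 37 C with test chemicals in the presence of 1 uM (final) retinol.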", "units": {"activity change, negative = cytotoxicity": "%"}}
{"smiles": "COP(=S)(OC)SCN1C(=O)c2ccccc2C1=O", "outcome": "inactive"}
{"smiles": "Oc1ccc(Cl)cc1", "outcome": "inactive"}
{"smiles": "Cc1ccccc1N", "outcome": "inactive"}
{"smiles": "C=C(C)C(=O)OCC(CC)CCCC", "note": "(configuration not stated)", "activity change, negative = cytotoxicity": -0.765}
{"smiles": "COP(=S)(OC)Oc1ccc(SC)c(C)c1", "outcome": "inactive"}
{"smiles": "Cc1cccc(N)c1", "outcome": "inactive"}
{"smiles": "CCOP(=S)(OCC)Oc1cc(C)nc(C(C)C)n1", "outcome": "inactive"}
{"smiles": "Sc1ccccc1", "outcome": "inactive"}
{"smiles": "Nc1ccc([As](=O)(O)O)cc1", "outcome": "inactive"}
{"smiles": "c1ccc2c(c1)CCCC2", "outcome": "inactive"}
{"smiles": "O=C(O)C(Br)Br", "outcome": "inactive"}
{"smiles": "C=CC(=O)OCC(CC)CCCC", "note": "(configuration not stated)", "outcome": "inactive"}
{"smiles": "CC12CC1(C)C(=O)N(c1cc(Cl)cc(Cl)c1)C2=O", "note": "(configuration not stated)", "outcome": "inactive"}
{"smiles": "Nc1cccc(Cl)c1", "outcome": "inactive"}
{"smiles": "Cc1cccc(C)c1N", "outcome": "inactive"}
{"smiles": "NNc1ccccc1", "outcome": "inactive"}
{"smiles": "CCCOC(=O)c1ccccc1C(=O)OCCC", "outcome": "inactive"}
{"smiles": "OCc1ccco1", "outcome": "inactive"}
{"smiles": "O=C(O)CCCc1ccc(N(CCCl)CCCl)cc1", "outcome": "inactive"}
{"smiles": "CC(=O)C1CCOC1=O", "note": "(configuration not stated)", "outcome": "inactive"}
{"smiles": "CC(=O)/C=C/c1ccccc1", "outcome": "inactive"}
{"smiles": "CC(C)CCCCCCOC(=O)c1ccccc1C(=O)OCCCCCCC(C)C", "outcome": "inactive"}
{"smiles": "O=C(O)C1C(C(=O)O)C2(Cl)C(Cl)=C(Cl)C1(Cl)C2(Cl)Cl", "note": "(configuration not stated)", "outcome": "inactive"}
{"smiles": "CC(C)(C)C(=O)CCl", "outcome": "inactive"}
{"smiles": "C[C@]12CC[C@H](O)CC1=CC[C@@H]1[C@@H]2CC[C@]2(C)C(=O)CC[C@@H]12", "outcome": "inactive"}
{"smiles": "O=C(O)COc1ccccc1", "outcome": "inactive"}
{"smiles": "O=[N+]([O-])c1cc([As](=O)(O)O)ccc1O", "outcome": "inactive"}
{"smiles": "O=C(O)c1cc(Oc2ccc(C(F)(F)F)cc2Cl)ccc1[N+](=O)[O-]", "outcome": "inactive"}
{"smiles": "CCNc1nc(Cl)nc(NC(C)C)n1", "outcome": "inactive"}
{"smiles": "O=S(=O)(O)OOS(=O)(=O)O", "outcome": "inactive"}
{"smiles": "O=[N+]([O-])c1ccc(Cl)cc1", "outcome": "inactive"}
